Assay results from PubChem BioAssay AID624170 (National Center for Advancing Translational Sciences (NCATS), 2012).
In all, about 410,000 compounds went through this assay and about 850 (0.21%) were called active. Another 2% or so got no clear call; they are omitted. The sample as a whole holds a higher share of actives than the screen did. Unmarked numbers belong to inactive results. The call rests on the fitted dose curve; in most records, active means well fitted inhibition curve with a large enough effect; inconclusive means small, poorly fitted or top-dose-only effect, or another doubt; inactive means no such curve, though single readings can be large or run the other way.

target: Glutaminase kidney isoform, mitochondrial (Homo sapiens) (UniProt O94925); experiment: qHTS for Inhibitors of Glutaminase (GLS); conditions: GLS enzymatic activity, qHTS titration; series mostly up to 99.4 µM; activity change, negative = inhibition: at the top concentration
Source text: Glutaminase (GLS) catalyzes the hydrolysis of glutamine into glutamate and ammonia. It plays a critical role in glutaminolysis, which is an important energy source for proliferating cells. It was shown that c-Myc, an oncogenic transcription factor known to regulate microRNAs and to stimulate cell proliferation, increases glutamine metabolism by stimulating the expression of GLS via direct suppression of miR23a and miR23b.
GLS is also thought to play a pathogenic role on HAD using a human HIV-1 infected macrophage system. […] GLS inhibition limits glutamate release and provides neuroprotection against HIV-1 infected macrophages.
The overall goal of this project is to identify small molecule inhibitors of GLS through quantitative high throughput screening (qHTS) of the MLSMR. A validated potent and selective inhibitor can be used as a tool molecule to further study the pharmacology of its target as well as explore its potential therapeutic application in cancer and inflammatory neurological disorders, such as HIV1-associated dementia (HAD) and multiple sclerosis.
NIH Chemical Genomics Center [NCGC]
NIH Molecular Libraries Probe Centers Network [MLPCN]
Assay Submitter (PI): Barbara S. Slusher, Johns Hopkins University
Three 3 uL of hKGA is dispensed into black well 1536-well plates in 45 mM KH2PO4 (pH 8.2), 0.02% Tween-20. Then 23 nL of compounds are added through pin tool transfer. To this, 1 uL of 1mM L-Glutamine and 1 uL of a solution of L-Glutamateoxidase, HRP, Amplex red are added. Plate is centrifuged for 25 sec before an initial fluorescence read is obtained on the ViewLux, after 30 min of RT incubation, the final read is taken on the ViewLux.
On the % scale 0 is the no-effect control and ±100 the full control effect; potency means the concentration at half of the fitted maximal effect.

Sequence of Glutaminase kidney isoform, mitochondrial (Homo sapiens) (O94925 whole entry, looked up, canonical isoform): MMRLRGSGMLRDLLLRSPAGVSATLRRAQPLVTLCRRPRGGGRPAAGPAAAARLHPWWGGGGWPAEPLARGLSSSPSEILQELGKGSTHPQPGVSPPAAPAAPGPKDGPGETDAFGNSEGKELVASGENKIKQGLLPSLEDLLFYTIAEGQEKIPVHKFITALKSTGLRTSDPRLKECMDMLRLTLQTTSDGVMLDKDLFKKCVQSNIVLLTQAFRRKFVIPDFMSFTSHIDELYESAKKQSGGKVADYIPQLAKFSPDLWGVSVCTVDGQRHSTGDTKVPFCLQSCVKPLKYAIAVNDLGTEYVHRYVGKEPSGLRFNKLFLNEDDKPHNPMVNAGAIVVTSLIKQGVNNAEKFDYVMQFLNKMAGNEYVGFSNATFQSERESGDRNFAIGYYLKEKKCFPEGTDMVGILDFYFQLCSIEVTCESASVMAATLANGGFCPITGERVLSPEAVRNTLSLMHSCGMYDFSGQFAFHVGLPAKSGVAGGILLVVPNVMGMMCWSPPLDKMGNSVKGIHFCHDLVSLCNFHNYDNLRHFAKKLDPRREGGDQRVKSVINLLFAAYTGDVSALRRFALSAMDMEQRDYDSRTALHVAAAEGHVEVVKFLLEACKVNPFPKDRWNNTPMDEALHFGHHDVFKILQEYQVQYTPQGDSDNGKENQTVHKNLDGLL

Row | SMILES | Potency | activity change, negative = inhibition
1 | CCC(C)n1c(O)c(/C=N/Nc2nc3c(c(=O)n(C)c(=O)n3C)n2C)c(=O)[nH]c1=S (stereo not given) | 10 µM (active) | –
2 | Cc1ncc(CC(=O)n2cc(C(=O)c3cc(Cl)ccc3O)cn2)s1 | – | 38.5% [at 45.5 µM]
3 | CC(C)(C)c1ccc(S(=O)(=O)Nc2ccc(O)c(Sc3nc4ccccc4s3)c2)cc1 | – | 31.1% [at 45.5 µM]
4 | CC(C)CC1C(=O)N2CCCC2C2(O)OC(NC(=O)C3CC4c5cccc6[nH]cc(c56)CC4N(C)C3)(C(C)C)C(=O)N12 (stereo not given) | – | 4.2% [at 45.5 µM]
5 | O=C1NC(=O)N(Cc2ccco2)C(=O)/C1=C\c1ccc(-c2ccc(F)cc2)o1 | 8.91 µM (active) | –
6 | COc1cc(C[C@H](C)N)c(OC)cc1Br | – | -0.657%
7 | C[C@]12CCC3[C@@H](CCC4=CC(=O)CC[C@@]43C)C1CCC2OC(=O)CCc1ccccc1 (stereo not given in full) | – | -0.493%
8 | CC(C)=CCN1CC[C@@]2(C)c3cc(O)ccc3C[C@H]1[C@@H]2C | – | 29.7%
9 | O=P1(N(CCCl)CCCl)NC(OO)CCO1 (stereo not given) | – | 4.17% [at 45.5 µM]
10 | CC(=O)Oc1ccc2c3c1OC1C(OC(C)=O)C=CC4[C@@H](C2)N(C)CC[C@]314 (stereo not given in full) | – | 5.46%
